{"source": "the supplement of paper PMC10681739"}
{"molecular_target": "T1, ETS1 (UniProt P14921)", "T1 sequence": "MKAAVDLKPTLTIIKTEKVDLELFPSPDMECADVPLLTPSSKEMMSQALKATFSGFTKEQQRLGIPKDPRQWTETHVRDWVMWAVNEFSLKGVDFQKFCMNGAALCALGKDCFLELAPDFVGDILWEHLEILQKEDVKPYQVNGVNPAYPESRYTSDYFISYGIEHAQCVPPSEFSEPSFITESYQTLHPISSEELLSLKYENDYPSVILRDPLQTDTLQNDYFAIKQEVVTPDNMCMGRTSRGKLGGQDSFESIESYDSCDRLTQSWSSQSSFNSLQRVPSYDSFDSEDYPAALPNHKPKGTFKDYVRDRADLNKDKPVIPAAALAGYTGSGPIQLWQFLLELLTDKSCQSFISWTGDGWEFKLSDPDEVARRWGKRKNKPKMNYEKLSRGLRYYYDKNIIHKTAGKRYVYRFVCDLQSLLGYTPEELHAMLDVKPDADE", "assay": "ETS1 binding intensity (PBM fluorescence) in presence of RUNX1, normalised to ETS1-only experiment (arbitrary fluorescence units); higher = stronger binding", "settings": "ETS1 concentration 1 nM; RUNX1 concentration 25 nM", "experimental": "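Cooperative genomic-context PBM: 36-bp genomic probes with neighbouring ETS1 and RUNX1 sites, double-stranded on Agilent 4x180k arrays. Full-length recombinant human ETS1 (1 nM) was incubated alone or with RUNX1 (25 nM) and detected with anti-ETS1 antibody plus Alexa488 secondary. Value is the median fluorescence intensity over 4 replicate spots; the ETS1+RUNX1 data were normalised to the ETS1-only data using probes without RUNX1 sites. The 36-bp variable region sits on the array probe with constant linker/primer flanks that are not printed.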"}
{"sequence": "TCAGAACCAGGAAACTGAAGGCGGTTACTCCACATA", "ETS1 binding intensity": 663}
{"sequence": "GACAGCAACTCCACTTCCTGTGGGCGAGGGCCCTGT", "ETS1 binding intensity": 2270}
{"sequence": "TTACTTCTCAGGAAGCGCTGTGGGGCTGGGGTTGCT", "ETS1 binding intensity": 513}
{"sequence": "GAGGACTTCCGGGTGGGTGTGATATCTGCGGGCCCG", "ETS1 binding intensity": 677}
{"sequence": "GGGAACTGGGGAAGGGGATGTGGTAACCAGAACCAC", "ETS1 binding intensity": 2600}
{"sequence": "AGCTCCCCTCCCCGGAAACTTGACCACCTAGCCCAG", "ETS1 binding intensity": 1660}
{"sequence": "ATGACTCATTTCCTCACTCTCTACTCCCACAGAACC", "ETS1 binding intensity": 464}
{"sequence": "GACCGAGAGGAAGCAGCAAGGATCCTGCGGTTCCAG", "ETS1 binding intensity": 1990}
{"sequence": "TGCCCAGTACTTCCTCTTGTGGGGGAGCACAACTTG", "ETS1 binding intensity": 424}
{"sequence": "GGCCGTTCTTCCGCCTGCAGGGTGGTCAGCGGAGGT", "ETS1 binding intensity": 446}
{"sequence": "CGGGACCTGTTTCCTTGGGAACCACAAGATAAGACC", "ETS1 binding intensity": 520}
{"sequence": "GTAAGTAGGCCAGGAAGTGGTCACTGCAGCATGTGA", "ETS1 binding intensity": 4960}
{"sequence": "TGGGGAGGCAGGAAACGGGCCTTGTGGTTGGGGGGT", "ETS1 binding intensity": 16900}
{"sequence": "GTGGCGAAAGTGCGGATGCGAAACCGCTGGCTCGGC", "ETS1 binding intensity": 1060}
{"sequence": "CTCACTTCCCCGGCAGCTCCCTCGCCCCGACCGCAG", "ETS1 binding intensity": 479}
{"sequence": "GAAAGCTGCACTATTTCCTGAGGTTAGAGGTTTAAA", "ETS1 binding intensity": 502}
{"sequence": "TTGCTTTATCACTTCCTGTTTGAGGTTTATATCCAT", "ETS1 binding intensity": 9450}
{"sequence": "CACCTGCCTTGCTTCCTGCGGTGCAACCAGCGGGAG", "ETS1 binding intensity": 520}
{"sequence": "TGTCCGCACCCCACTTCCGCCCCGCAGAGGGCAACG", "ETS1 binding intensity": 3480}
{"sequence": "CCTGACTTCCTCCTCCCCCTCCCGCCACAATTCCGC", "ETS1 binding intensity": 1620}
{"sequence": "CCGCCGCGACACTTCCGGCGGCCACCACAGGGTATT", "ETS1 binding intensity": 3020}
{"sequence": "GTTTTCAAGGCAGGAAGTGGCTGTGGTGGCACGGAG", "ETS1 binding intensity": 21300}
{"sequence": "ACAAGGACTTCCGCCTCCCTGCGGTCCCTCCCCTAC", "ETS1 binding intensity": 1380}
{"sequence": "TCCTGGCAGAGACCGGAAGTGCGGTCCGCGGAGCGT", "ETS1 binding intensity": 43300}
{"sequence": "TTTTATCCTTCCTTTTTTGTTCTTTGTGGTGGAGGT", "ETS1 binding intensity": 521}
{"sequence": "TACCACTGAAAGGATGTGCGGGTAGAAATGAGCAAT", "ETS1 binding intensity": 938}
{"sequence": "TCATTTCCTCTGGTGTTATTGTGTTGTGGTTTTAAG", "ETS1 binding intensity": 1560}
{"sequence": "TAGGCCGGAAAGCACCACCGTCCTCCCGCAGGCCGC", "ETS1 binding intensity": 386}
{"sequence": "CCGCCTCCGGAAGAATTCTCTGCGGGCATGTTGCTG", "ETS1 binding intensity": 775}
{"sequence": "ATGCGAGTCTGCTTCCTGCCACAAATCACAATTTGA", "ETS1 binding intensity": 686}
{"sequence": "GCAGAGTTTACAACAGGATGTGGTTATTGGCGCTGC", "ETS1 binding intensity": 46800}
{"sequence": "CCAGAAAGCTCCTCCTTCCGCCACAACACGATCACT", "ETS1 binding intensity": 451}
{"sequence": "TTTCCTCGGATTCCCGGATGTGGGTGAGTTCATTTG", "ETS1 binding intensity": 9630}
{"sequence": "CCCGTTCTCCGGAAGTGCGCGGGTTGGAGCTGAAGC", "ETS1 binding intensity": 5690}
{"sequence": "GCACGCGCCGGGCGGAACCCACAGGCCTGGAAGCGA", "ETS1 binding intensity": 803}
{"sequence": "GAGGAGGAAAGCGGAAGCGCTGCCCGCAGTGGTAGG", "ETS1 binding intensity": 8570}
{"sequence": "AGCCCGCCGGAAACTAGCGTCACCGCGCCAAGGTTC", "ETS1 binding intensity": 1250}
{"sequence": "CCACTCCCAGCTCCATCCTGTGGGTAGAACTCAGTG", "ETS1 binding intensity": 452}
{"sequence": "GCCACGCAGTTCCCTTCCTGCGGCGTCCTCCACACC", "ETS1 binding intensity": 421}
{"sequence": "TGTGAGAAGCCGGATCCTGTGGTGACCCAGTGGCCT", "ETS1 binding intensity": 479}
